Laboratory results from PubChem BioAssay (NCI).
Several values for one entry are separate records, joined by “and”; a condition that tells them apart may be missing. Equal entries are not always repeated. Compounds without any hit were thinned out: in the full panel of roughly 83,000, 20% have a hit.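 48-hour exposure, single concentration, 96-well plates; percent growth endpoint where 0 means no net growth. Active: below 10.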 Unmarked numbers belong to inactive results. Activity calls are given as the source filed them.

What follows are compounds tested on HL-60(TB) leukemia (assay: NCI-60 one-dose screen, 48 h (100 = growth as untreated, 0 = no growth, -100 = all killed)). Conditions: 10 µM unless noted.

Row | SMILES | growth
1 | CC1(C)CC[C@]2(C(=O)O)CC[C@]3(C)C(=CC[C@@H]4[C@@]5(C)C/C(=C/O)C(=O)C(C)(C)[C@@H]5CC[C@]43C)[C@@H]2C1 | 4.77% (active)
2 | CN1CCN(c2nc(NCCCCNc3ccnc4cc(Cl)ccc34)c3ccccc3n2)CC1 | 28.6%
3 | CN(c1cc2ncc(=O)[nH]c2cc1NC(N)=NCc1ccc(Cl)cc1)C1CCCCC1 | 52.9%
4 | COc1ccc2c(Nc3ccc(NS(C)(=O)=O)cc3)c3ccccc3nc2c1 | -8.29% (active)
5 | Clc1ccc2c(NCCCNCc3ccc4c(c3)OCO4)ccnc2c1 | 76.3%
6 | COc1ccc(N)c(S)c1 | 93.4%
7 | O=C(c1ccccc1)C1OC1c1ccc([N+](=O)[O-])cc1 (stereo not given) | 61.6%
8 | CC1Cc2c(N(C)C)ncnc2N(C)c2ccc(O)cc21 (stereo not given) | 81.1%
9 | C/C(=C\CCc1ccoc1)CC/C=C(\C)CCCC1COC(=O)C1 (stereo not given) | 95.8%
10 | COc1ccc2c(c1)C(C)Cc1c(N(C)C)ncnc1N2C (stereo not given) | -4.85% (active)
11 | CCCCCCCCCCCC(=O)C(CCCCCCCCCC)C(=O)Nc1ccccc1 (stereo not given) | 101%
12 | Nc1nc2c(nnn2Cc2ccc(Cl)c(Cl)c2)c(=O)[nH]1 | 95%
13 | COc1ccccc1NC(=O)c1sc2nc3c(cc2c1N)C(=O)CCC3 | 98.6%
14 | COc1ccc(/C=C/C(=O)O)cc1OC | 103% and 102%
15 | Cc1cc2nc3ccc(=[N+](C)C)cc-3sc2cc1N | -50.3% (active) and -34.8% (active)
